Measured values taken from ChEMBL document CHEMBL3988442, “University of Dundee, Small-Polar-MMV Screening Library” (2021).

Each compound was assayed against AMP-activated protein kinase, AMPK (Homo sapiens) (UniProt P54646+O43741+P54619+Q9UGJ0+Q9Y478+Q13131+Q9UGI9) (assay: AMP-dependent Kinase enzyme assay. An in vitro enzyme assay that detects ADP turnover that is directly proportional to AMPK activity. This uses naive AMPK that is activated during the assay with MK-8722). Details: 30 µM.
Type: functional
Design: scale not given: direction of the effect not stated beside the values
Compound Cc1nc(NC2(CN3CCCCC3)CCCCC2)c2cnn(C)c2n1 has a Percent Effect of 5.76%.
CCC(C)(CC(=O)OC)NCc1c(C)noc1C (centres undefined) gave a Percent Effect of 4.75%.
Compound CCc1ccc2nc(C)cc(C(=O)NC3CCNC3=O)c2c1 (centres undefined) has a Percent Effect of -4.37%.
In the case of Cc1sc2ccccc2c1S(=O)(=O)NCCNC(=O)C(C)C, the Percent Effect is reported as -0.0872%.
With COc1cccc(F)c1CN1CCC(c2nc(C)cc(C)n2)C1 (centres undefined) the Percent Effect was 1.72%.
For O=C(CCCN1CCCCC1)N[C@H](C(=O)O)c1cccc(F)c1F, the Percent Effect was 6.38%.
COc1ccc(Br)c(NC(=O)NCc2ncnn2C)c1 was tested, and the Percent Effect was -1.33%.
CC(C)COc1cncc(N2CCCN(c3ncccn3)CC2)n1 gave a Percent Effect of 65.1%.
CCN(Cc1cccc2c1OCCO2)C(=O)NC(C)(C)C showed a Percent Effect of -7.11%.
Compound COCCN(Cc1sccc1C)C(=O)c1c(O)cccc1F has a Percent Effect of 0.607%.
Work on CC1(C)OC(=O)N(CCCC(=O)c2ccc(F)cc2)C1=O yielded a Percent Effect of -8.28%.
Compound CSc1ncccc1C(=O)Nc1ccc(Cn2ccccc2=O)cc1 has a Percent Effect of -11.3%.
Cc1cccc(-c2nccnc2C2CCCN(C)C2)c1 (centres undefined) gave a Percent Effect of 11.8%.
For CCC(C)NC(=O)Nc1cccc(OC)c1 (centres undefined), the Percent Effect was -9.8%.
O=C(NCC(=O)N1CCCCC1)c1sccc1C1CC1 showed a Percent Effect of -1.89%.
With CCc1c(C)nc(-n2nc(-c3cccs3)cc2N)[nH]c1=O the Percent Effect was -6.28%.
CNc1cc2c(nn1)CCN(C(=O)c1ccccc1-n1cccn1)C2 gave a Percent Effect of -15.3%.
CCC[C@@H]1CN(Cc2cnc3c(S(C)(=O)=O)cnn3c2)C[C@H]1N(C)C was tested, and the Percent Effect was -10.1%.
For Cn1cc(CN2CCOC(Cc3cccc(F)c3)C2)cn1 (centres undefined), the Percent Effect was 4.61%.
